Screen size: about 290,000 compounds; about 11,000 (3.8%) were called active.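 The calls were made as follows: active = mean replicate inhibition above about 79%, with every replicate also reaching it (limit read from the data); inconclusive = only one of the two criteria met; inactive = mean below limit and not every replicate reaching it.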 The list comes from a sample in which actives are over-represented; it also holds similar structures and randomly drawn compounds.

For this assay, the target named is FAD-linked sulfhydryl oxidase ALR (Homo sapiens) (UniProt P55789). Put plainly: inhibitors of human ALR sulfhydryl oxidase, primary screen, biochemical, H2O2 detection, HRP-luminol luminescence, single point (AID 485317). Particulars: purified ALR, DTT oxidation, hits give high values, concentration not given here.
Chain of FAD-linked sulfhydryl oxidase ALR (Homo sapiens) (P55789 whole entry, looked up): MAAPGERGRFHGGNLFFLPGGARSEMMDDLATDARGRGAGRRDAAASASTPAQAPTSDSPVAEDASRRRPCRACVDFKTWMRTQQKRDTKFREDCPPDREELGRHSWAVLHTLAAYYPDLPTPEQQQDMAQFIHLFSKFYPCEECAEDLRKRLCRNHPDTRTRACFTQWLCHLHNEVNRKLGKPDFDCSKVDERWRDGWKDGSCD
Regarding `COc1cccc(NC(=O)CN(C)C(=O)CSC(=S)N2CCCC2)c1`, the inhibition (usually the change of the read-out against control, counted positive when it falls) was -14.6% (inactive).

Regarding `COc1ccc(-c2nc3cnccn3c2NC(C)(C)CC(C)(C)C)cc1O`, the inhibition is 99.6% (active).

For `CC(NS(=O)(=O)c1ccccc1)c1n[nH]c(=S)n1-c1ccccc1` (centres undefined), the inhibition is 86.4% (active).

In the case of `CC(C)c1ccc(NC(=O)COC(=O)c2ccc(CN3CCCC3=O)cc2)cc1`, the inhibition is -43.2% (inactive).

Take `CCCCN1C(=O)/C(=C2/Sc3ccc(Cl)cc3N2CC)SC1=S`: the inhibition was -23.2% (inactive).

In the case of `c1ccc(Nc2nc(N3CCOCC3)c3ccccc3n2)cc1`, the inhibition was 48.8% (inactive).

With `Cc1cc(C)c(S(=O)(=O)N2CCC(C(=O)OCc3c(C)noc3C)CC2)c(C)c1`, the inhibition is -4.27% (inactive).

Turning to `CC1CCCCC12NC(=O)N(CC(=O)Nc1ccc(S(=O)(=O)Nc3ncccn3)cc1)C2=O` (centres undefined), the inhibition was 91.2% (active).

As to `O=C1CSc2ccc(C(=O)NCc3ccccn3)cc2N1`, the inhibition is -5.07% (inactive).

In the case of `Cc1ccc(C(=O)NNC(=O)CSc2nnc3ccccn23)cc1`, the inhibition is -4.37% (inactive).

On to `O=C(NC(=S)Nc1ccc(NC(=O)c2cccs2)cc1)c1ccc([N+](=O)[O-])cc1`, for which the inhibition was -3.61% (inactive).

As for `CCOc1ccc(C(=O)CCC(=O)Nc2ccncc2)cc1`, the inhibition is 2.23% (inactive).

For the compound `COc1ccccc1-c1oc2ccccc2c1C#CCCCCO`, the inhibition was -1.62% (inactive).

Consider `O=C(C[n+]1ccccc1)N/N=C/c1ccc(O)cc1`, for which the inhibition is 98.9% (active).

For the compound `O=C1CSC(=S)N1c1ccc(Cl)c(Cl)c1`, the inhibition is 38.1% (inactive).

Regarding `Cc1cccc(Nc2nnc(SCC(=O)c3c(N)n(C4CC4)c(=O)[nH]c3=O)s2)c1C`, the inhibition was -3.29% (inactive).

Consider `COC(=O)C1CCN(C(=O)COC(=O)c2cc(S(=O)(=O)N3CCOCC3)ccc2C)CC1`, for which the inhibition was -15.3% (inactive).

As to `COC(=O)c1ccc(NC(=O)CSc2nnc(CNc3ccc(OC)cc3)n2C)cc1`, the inhibition is -7.45% (inactive).

With `CCOC(=O)C1CCN(C(=O)CN2C(=O)NC(C)(c3ccc4cc(OC)ccc4c3)C2=O)CC1` (centres undefined), the inhibition was -7.42% (inactive).

Take `CCn1c(-c2ccoc2C)n[nH]c1=S`: the inhibition was 6.36% (inactive).

`CCn1c(COc2ccccc2)nnc1SCC(=O)Nc1ccc2c(c1)OCCO2`: the inhibition was -3.91% (inactive).

Take `COc1ccc(CNC(=O)CNC(=O)c2sc3ccccc3c2Cl)cc1OC`: the inhibition is -4.54% (inactive).

In the case of `Cc1cccc(C(=O)NCCCN2CCCC2=O)c1`, the inhibition was -1.37% (inactive).

Turning to `CC(=O)C1=C(O)C(=O)N(c2cccnc2)C1c1ccc([N+](=O)[O-])cc1` (centres undefined), the inhibition is 36.6% (inactive).

In the case of `CCCCOC(=O)CCCc1ccc([N+](=O)[O-])cc1[N+](=O)[O-]`, the inhibition was -8.65% (inactive).

Turning to `CC(C)(C)OC(=O)C[C@@H]1C/C=C\C[C@H](CC(=O)N[C@@H](CO)Cc2ccccc2)C(=O)N[C@H](Cc2ccccc2)COC1=O`, the inhibition was -0.505% (inactive).

In the case of `Cc1sc2ncnc(N3CCC(C(=O)Nc4nc5ccc(Cl)cc5s4)CC3)c2c1C`, the inhibition is -1.15% (inactive).

For the compound `O=C(CCc1[nH]c2ccccc2c1Sc1ccccc1)N(CCO)CCO`, the inhibition is 99% (active).

Take `CC(=O)Nc1ccc(NC(=O)CSc2nnnn2C2CCCCC2)cc1`: the inhibition is -20.6% (inactive).

Take `CCc1noc(C)c1C(=O)Nc1nc(-c2ccccc2)cs1`: the inhibition is -1.08% (inactive).

Consider `CCOc1ncccc1C(=O)OCC(=O)N1c2ccccc2CC1C` (centres undefined), for which the inhibition was 2.2% (inactive).

In the case of `CC1CCc2[nH]c3ccc(C(=O)N(C)CC(=O)Nc4cccc(F)c4)cc3c2C1` (centres undefined), the inhibition was 2.5% (inactive).

In the case of `CCOc1ccc(Br)cc1S(=O)(=O)N1CCC(C(=O)O)CC1`, the inhibition is -9.17% (inactive).

On to `CC(C)(C)n1nc(Cc2cccc3ccccc23)c(C#N)c1N`, for which the inhibition was -16.1% (inactive).

On to `COc1ccccc1C(CNC(=O)c1cccc(NS(=O)(=O)c2ccc(Br)cc2)c1)N(C)C` (centres undefined), for which the inhibition was -2.7% (inactive).

For the compound `Cc1cc(C)cc(C(=O)NC2C(=O)N3C(C(=O)O)=C(CSc4nnc(C)s4)CSC23)c1` (centres undefined), the inhibition is 98% (active).

Consider `C=CCNC(=S)N1CCc2[nH]c3ccccc3c2C1`, for which the inhibition was 98.3% (active).

With `COc1cc(Cl)c(C)cc1NC(=O)CSc1nnc(-c2cccnc2)n1Cc1ccco1`, the inhibition was 20.1% (inactive).

As to `Cc1noc(NS(=O)(=O)c2ccc(NC(=O)C34CCC(CC3)C4)cc2)c1C`, the inhibition is 6.47% (inactive).

For `O=C(NC1CCCCCC1)C1CCN(C(=O)c2ccc(Cl)cc2)CC1`, the inhibition is 0.152% (inactive).

Turning to `CN(C)CCn1c2c(c(SCC(=O)Nc3ccccc3C(F)(F)F)nc1=O)CCCC2`, the inhibition is 0.246% (inactive).

Turning to `Cn1cncc1C#Cc1c(-c2ccsc2)sc2ccccc12`, the inhibition was 1.87% (inactive).

In the case of `COc1ccc(S(=O)(=O)Nc2c(C)n(C)n(-c3ccccc3)c2=O)cc1`, the inhibition is -9.38% (inactive).

For `C/C(=C/c1ccccc1)C(=O)N1CCN(c2ccccc2)CC1`, the inhibition was 44% (inactive).

Consider `CCN(CC)CCCNC(=O)COc1ccc2oc3c(c2c1)CCCC3`, for which the inhibition is 83.3% (active).

For `O=C(N/N=C/c1c[nH]c2ccccc12)c1ccccc1O`, the inhibition is 41.8% (inactive).

As for `NC(=O)c1ccsc1NC(=O)COC(=O)Cc1n[nH]c(=O)c2ccccc12`, the inhibition is -7.95% (inactive).

On to `O=C(NCc1ccccc1)c1ccc(CNc2c(N3CCCC3)c(=O)c2=O)cc1`, for which the inhibition was -1.76% (inactive).

As to `COc1cccc(/C=C/C(=O)OCC(=O)N2CCN(c3ccccc3)CC2)c1`, the inhibition is 27.8% (inactive).

As to `c1csc(-c2cn3c(n2)SCC3)c1`, the inhibition was 92.3% (active).

As for `COc1cc(/C=N/NC(=O)CNC(=O)c2ccncc2)ccc1OC(C)=O`, the inhibition is 40.7% (inactive).

Regarding `COc1ccc(/C=N/NC(=O)c2cccc(C(F)(F)F)c2)cc1`, the inhibition is -3.29% (inactive).

For `CC1CCCCC1NC(=O)Cn1c(=O)cnc2ccccc21` (centres undefined), the inhibition is -5.91% (inactive).

In the case of `CN1CCN(C(=O)/C(=C\c2cccs2)NC(=O)c2cccs2)CC1`, the inhibition is 9.55% (inactive).

In the case of `O=C(NCCCN1CCCC1=O)c1cccc(S(=O)(=O)NCc2ccccc2)c1`, the inhibition was 0.0635% (inactive).

Turning to `COc1ccc(NCc2nnc(SCc3ccccc3)n2-c2ccc(OC)cc2)cc1`, the inhibition was 91.9% (active).

Regarding `COc1ccccc1N1N=C(c2cccs2)CC1c1ccccc1` (centres undefined), the inhibition is 97.2% (active).

Consider `Oc1[nH]c2ccc(Br)cc2c1N=Nc1nn[nH]n1`, for which the inhibition was 89.8% (active).

For the compound `CCS(=O)(=O)N1Cc2ccccc2CC1C(=O)Nc1nc2ccc(F)cc2s1` (centres undefined), the inhibition was 97.9% (active).

Regarding `COC(=O)C1=C(C)N(Cc2ccccc2)C(=NCCCOC(C)C)N[C@H]1c1ccccc1`, the inhibition is -6.98% (inactive).

Take `CN(C(=O)Cn1nnc(-c2ccc(F)cc2)n1)C1CCS(=O)(=O)C1` (centres undefined): the inhibition was -4.28% (inactive).

Turning to `CC(C)CN(C(=O)COC(=O)c1ccc(Cl)c(N)c1)c1c(N)n(Cc2ccccc2)c(=O)[nH]c1=O`, the inhibition is -4.01% (inactive).

As for `CC(NC(=O)COC(=O)c1ccc2ccccc2n1)c1ccccc1` (centres undefined), the inhibition was -0.035% (inactive).

On to `COc1ccccc1C(=O)Nc1ccc(OCC(=O)N2CCCCC2)cc1`, for which the inhibition was 2.28% (inactive).

In the case of `CCc1ccc2c(c1)C1(NN=C(c3ccccc3)S1)C(=O)N2` (centres undefined), the inhibition was 33.8% (inactive).

On to `O=C(CSc1nnc(-c2cccnc2)n1Cc1ccco1)c1ccc(Cl)cc1`, for which the inhibition is 54.6% (inactive).

For the compound `CCOC(=O)c1c(NC(=S)Nc2ccccc2C)sc2c1CCC2`, the inhibition was -0.578% (inactive).

In the case of `Cc1c(C)n2c(SCC(=O)NC3CCCC3)nnc2[nH]c1=O`, the inhibition was 2.18% (inactive).

In the case of `CC(=O)c1nn(-c2ccc(C)cc2)cc1C(=O)c1cccc(Br)c1`, the inhibition was -13.6% (inactive).

In the case of `CCc1ccc(OC(C)C(=O)Nc2ccc(S(=O)(=O)Nc3cc(C)on3)cc2)cc1` (centres undefined), the inhibition is 9.12% (inactive).

For `Oc1c(Br)cc(/C=N/NC(=S)NCC2CCCO2)cc1Br` (centres undefined), the inhibition is 96.2% (active).

`COc1cccc(CNC(=O)CCCC(=O)Nc2cccc([N+](=O)[O-])c2)c1`: the inhibition is -3.17% (inactive).

Regarding `O=S(=O)(c1cccc(-c2cn3ccccc3n2)c1)N1CCCC1`, the inhibition is 0.842% (inactive).

Turning to `Cn1c(CNC(=O)c2ccccc2F)nnc1SCc1ccc(F)cc1`, the inhibition was -2.09% (inactive).

Consider `O=C(COC(=O)/C=C/c1ccc(Br)o1)Nc1cccc(S(=O)(=O)N2CCOCC2)c1`, for which the inhibition is -1.78% (inactive).

Regarding `O=C(CC1SC(N2CCOCC2)=NC1=O)Nc1ccccc1F` (centres undefined), the inhibition was -2.71% (inactive).

For `COc1ccc(-c2nc(CS(=O)CC(=O)N3CCc4ccccc4C3)c(C)o2)cc1` (centres undefined), the inhibition is 99% (active).

For `COC(=O)c1nc(NC(=O)c2ccccc2)n[nH]1`, the inhibition is 97.4% (active).

For `CNC[C@H]1Oc2c(NC(=O)C3CCCCC3)cccc2C(=O)N([C@H](C)CO)C[C@@H]1C`, the inhibition was -1.07% (inactive).

Take `COc1ccc(-c2nn(-c3ccccc3)cc2/C=C\C(=O)Nc2ccc(C(=O)O)cc2)cc1`: the inhibition was -2.34% (inactive).

Regarding `O=C(OCc1cc(=O)n2ccsc2n1)C1(c2ccc(Cl)cc2)CC1`, the inhibition is -1.54% (inactive).

For `COc1cccc(NC(=O)C(Sc2nc3ccccc3c(=O)n2CC(C)C)c2ccccc2)c1` (centres undefined), the inhibition is -3.45% (inactive).

Turning to `CCCCn1c(N)c(N(CCOC)C(=O)c2cccc(S(=O)(=O)N(C)c3ccccc3)c2)c(=O)[nH]c1=O`, the inhibition is -2.15% (inactive).

Turning to `O=C1NC[C@@H](c2ccccc2)OC(=O)[C@H](Cc2ccc(F)cc2)CC/C=C/C[C@H]1CC(=O)N(CCO)Cc1ccccc1`, the inhibition was -7.53% (inactive).

On to `Cc1ccc(NNC(=O)c2c(F)cccc2Cl)cc1Cl`, for which the inhibition was 98.7% (active).

`Cc1ccc(NC(=O)C2CC(=O)N(c3ccc4c(c3)OCCO4)C2)cc1S(=O)(=O)N1CCCCCC1` (centres undefined): the inhibition is -0.304% (inactive).

In the case of `Cc1cc(O)ccc1-c1cnc2ccccc2n1`, the inhibition was 58% (inactive).

As to `Cc1nn(-c2ccccc2)nc1C(=O)OCC(=O)N1CCCCC1C` (centres undefined), the inhibition is 0.513% (inactive).

As to `O=C1NC(c2cccc(Cl)c2)Nc2ccccc21` (centres undefined), the inhibition was 0.575% (inactive).

For the origin of these results see PubChem BioAssay AID485317 (Broad Institute, 2010).
